Rv3671c inh: inhibitors of M. tuberculosis serine protease Rv3671c. P9WHR9. inhibition, % at 5.96 µM. actives 0.048% (n = 320,000); in the data active means inhibition above about 38%;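 further: extracellular domain of Rv3671c used as enzyme; 0% = enzyme with DMSO and 100% = no enzyme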
GDH-TPI counter-1: counter-screen for M. tuberculosis FBA inhibitors: GDH-TPI coupled enzymes; GDH-TPI coupled enzyme counterscreen, NADH absorbance; inhibition, % at 4.8 µM; actives 1.2% (n = 360,000); AID 588335; in the data active means inhibition above about 30%;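 further: 0% = DMSO wells and 100% = wells lacking the enzyme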
Mtb bLac sens: beta-lactam sensitization of Mtb H37Rv. AID 434955. actives 0.27% (n = 330,000). M. tuberculosis H37Rv growth with meropenem, percent inhibition. inhibition, % at 25 µM; call rule not given here;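 further: growth measured after seven days incubation then overnight dye step; 0% = bacteria only wells and 100% = bacteria with antibiotic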
Mtb FBA inh: inhibitors of M. tuberculosis fructose-bisphosphate aldolase; P9WQA3; purified M. tuberculosis FBA, fluorescence read-out; inhibition, % at 1 µM; actives 2.3% (n = 360,000); AID 588726;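 further: 0% = vehicle and 100% = reference inhibitor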
Target sequence (P9WQA3 whole entry, looked up): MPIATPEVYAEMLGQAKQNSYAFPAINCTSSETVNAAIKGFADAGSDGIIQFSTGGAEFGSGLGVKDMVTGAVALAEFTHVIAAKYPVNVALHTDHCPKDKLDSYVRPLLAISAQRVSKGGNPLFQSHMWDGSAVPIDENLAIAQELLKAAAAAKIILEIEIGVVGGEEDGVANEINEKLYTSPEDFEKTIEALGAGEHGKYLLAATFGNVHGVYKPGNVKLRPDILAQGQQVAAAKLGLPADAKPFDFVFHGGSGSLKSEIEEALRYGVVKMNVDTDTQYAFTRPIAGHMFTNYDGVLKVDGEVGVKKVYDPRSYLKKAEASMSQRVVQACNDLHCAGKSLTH
UGM FP inh: Mtb UDP-galactopyranose mutase inhibition; AID 504406; inhibition, % at 10 µM; purified UGM, fluorescence polarization probe displacement; actives 0.06% (n = 320,000); P9WIQ1; in the data active means inhibition above about 10%, passing the limit was not always enough
Mtb FBA confirm: confirmation of M. tuberculosis fructose-bisphosphate aldolase inhibitors; purified M. tuberculosis FBA, fluorescence read-out; inhibition, % at 1 µM; shares compounds with Mtb FBA inh; actives 78% (n = 5,600);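 further: 0% = vehicle wells and 100% = reference inhibitor wells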
GDH-TPI counter-2: inhibits GDH-TPI coupling enzymes, flagging Mtb FBA hits; actives 81% (n = 5,600); GDH-TPI coupled enzyme counterscreen, fluorescence; inhibition, % at 1 µM; shares compounds with Mtb FBA inh; in the data active means inhibition above about 10%
Active calls of the source: *; ? = inconclusive; · = no result shown; + = active, no number. Hits are enriched below; roughly 3.5% of the tested compounds scored in any of these assays. Unless noted, no stated cut-off is given here; in the data, active means inhibition above about 27%; inactive means the rest.

SMILES	Rv3671c inh	GDH-TPI counter-1	Mtb bLac sens	Mtb FBA inh	UGM FP inh	Mtb FBA confirm	GDH-TPI counter-2
Cn1c(=O)c2cc(NC(=S)NC3CCCCC3)ccc2n1Cc1ccc(Cl)cc1	·	3	·	24	·	·	·
CCC(C)N(C(=O)CSc1nc(C)nc2ccccc12)C1CCS(=O)(=O)C1 (stereo not given)	1	7	2	-2	2	·	·
COCCCN1C(=O)C(=O)/C(=C(/O)c2ccc(S(=O)(=O)N3CCOCC3)cc2)C1c1ccc(C(C)C)cc1 (stereo not given)	-3	8	4	1	1	·	·
O=C(N/N=C/c1ccncc1)c1cc2ccccc2o1	2	29	-1	-3	2	·	·
O=C(Nc1ccccc1)C1=C[C@H](c2ccc3c(c2)OCO3)C[C@H](OCc2ccc(CO)cc2)O1	2	7	8	5	4	·	·
CCN1CCCC1Cn1cnc2c([nH]c3ccc(OC)cc32)c1=O (stereo not given)	7	-1	-10	57*	-4	157*	125*
O=C(CSc1cccc2cccnc12)N1CCCC1	-18	5	32	33*	1	140*	108*
COc1ccc(CCNC(=O)c2cc3c(=O)n4cccc(C)c4nc3n(CC3CCCO3)c2=N)cc1 (stereo not given)	1	5	18	20	3	·	·
Cc1cccnc1CN1CCN(Cc2nc(Cc3cccc(F)c3)no2)CC1	1	-6	13	7	2	·	·
Cc1cc(C)cc(NC(=O)CN2CCN(c3ccccc3)CC2)c1	-4	-5	1	5	6	·	·
C=COC(=O)CSc1nc(-c2cccs2)ccc1C#N	-7	16	95	30*	1	71*	53*
CC1(C(=O)NS(=O)(=O)c2cccc(C#N)c2)CCN1C(=O)Cc1ccc(-c2ccccc2)cc1 (stereo not given)	·	-2	·	-1	·	·	·
COc1ccc(-c2ccc3c(c2)CN(C(=O)CCc2ccccc2)Cc2cnnn2-3)cc1	·	·	·	63*	·	+	173*
COc1ccc(NC(=O)COc2cccc(-n3cnnn3)c2)cc1Cl	-3	12	-13	6	-2	·	·
CC(=O)NC(c1ccc(F)c(F)c1)c1nc(-c2cccc(F)c2)cs1 (stereo not given)	·	3	·	-3	·	·	·
O=C(NCCC1=CCCCC1)C(=O)NCc1ccncc1	0	3	5	4	1	·	·
CC(=O)Oc1ccc(C(=O)Nc2cccnc2)cc1	0	12	3	-3	1	·	·
Cc1c(NC(=O)c2ccccc2N)cccc1C(=O)O	-2	-1	12	14	0	·	·
CCc1cccc(NC(=S)Nc2cccc3ccccc23)c1	6	7	-5	46*	2	86*	77*
CC(C)(C)c1nc(SCC(=O)N2CC(=O)Nc3ccccc32)c2ccccc2n1	2	-3	-6	-1	-1	·	·
Nc1ccccc1C(=O)NCc1ccc(Cl)cc1	5	11	7	49*	-1	161*	139*
Nc1ccc(-c2cc(-c3ccc(N)cc3)nc(-c3ccccc3)n2)cc1	-1	18	2	39*	-5	54*	28*
CCNC(=S)Nc1ccc(Cl)c([N+](=O)[O-])c1	-17	12	35	-2	2	·	·
CC1=C(C(=O)N2CCOCC2)C(c2ccccc2F)C2=C(CCCC2=O)N1 (stereo not given)	-1	14	0	28*	3	92*	61*
O=C(Nc1ccc(Cl)cc1)Nc1ccccc1C(=O)O	6	2	0	54*	-3	-1	-3
SMILES	Rv3671c inh	GDH-TPI counter-1	Mtb bLac sens	Mtb FBA inh	UGM FP inh	Mtb FBA confirm	GDH-TPI counter-2
COc1ccc(CC(=O)NCC2CCCCC2)cc1OC	-1	8	-8	28*	0	-8	-9
Cc1ccc(-c2cc[n+](Cc3ccccc3)cc2)cc1	10	10	-10	67*	0	+	+
NC(=O)COc1c(-c2ccc(Br)o2)oc2ccccc2c1=O	4	35*	-3	105*	-2	154*	113*
O=C(Oc1ccc2ccc(=O)oc2c1)c1cccs1	12	6	47	66*	2	7	-5
CCC1Cc2c(nc(N)c3c(N)nc(N4CCCCC4)c(C#N)c23)O1 (stereo not given)	12	4	11	42*	-1	121*	110*
O=C(O)CCc1nn2cc(-c3ccccc3)nc2[nH]c1=O	-5	18	-9	45*	-1	113*	92*
Cc1c(Cl)cccc1NC(=O)CSc1sc2c(O)cc(=O)[nH]c2c1C#N	-10	21	1	-1	0	·	·
COC(=O)Cc1c(C)c2ccc(OC(=O)c3ccccc3)cc2oc1=O	0	8	94	79*	0	99*	90*
Cc1ccccc1C1NC(=O)c2ccccc2O1 (stereo not given)	-1	14	-5	5	0	·	·
Cc1ccc(N/N=C2/CCCNC2=O)cc1	-3	9	95	-1	0	·	·
Cc1nc2ccc(C(=O)O)cc2c2c1CC(C)S2 (stereo not given)	9	3	46	61*	1	44*	30*
COc1cc(/C=C/C(=O)OCC(=O)NCCC2=CCCCC2)cc(OC)c1OC	-3	12	-4	9	-5	·	·
Cc1nc(N2CCN(c3ccccc3)CC2)[nH]c(=O)c1C	7	-6	-9	1	0	·	·
CC(C)c1ccc(N(CC(=O)NCc2ccc(F)cc2)C(=O)c2csnn2)cc1	11	2	-3	-1	2	·	·
O=C(c1ccc2nc3ccc(Cl)cc3c(=O)n2c1)N1CCOCC1	-3	13	?	93*	-1	+	+
Cc1cccc([C@@H]2[C@@H]3C(=O)N(Cc4ccccc4)C(=O)[C@@H]3[C@]3(Cc4ccccc4)C(=O)N(c4cccc(F)c4)C(=O)N23)c1	-14	4	-4	0	-2	·	·
O=S1(=O)CCOCCCN1Cc1ccccc1F	-7	14	-10	2	1	·	·
O=C(Nc1nnc([C@H]2C[C@H](O)[C@@H](CO)O2)s1)C(c1ccccc1)c1ccccc1	·	3	·	-1	·	·	·
CCOc1ccc2[nH]c3c(NCCc4ccc(OC)c(OC)c4)ncnc3c2c1	8	16	7	32*	1	181*	147*
CCC(CO)Nc1ccn2nc(-c3cccc(Cl)c3)cc2n1 (stereo not given)	·	7	·	31*	·	28*	21*
CCN(C(=O)COC(=O)c1nccnc1N)c1cccc2ccccc12	-3	7	2	63*	-2	109*	80*
CN(Cc1ccccc1)C(=O)COC(=O)c1ccc(Cl)cc1N	-7	0	7	50*	-3	101*	90*
